Most compounds without a hit are left out; they make up all but 5.9% or so of the library.
ALR H2O2 inh – inhibitors of human sulfhydryl oxidase ALR; purified ALR, DTT oxidation, H2O2 HRP-luminol luminescence; P55789; inhibition, % (test concentration not listed); 290,000 compounds, 3.8% hits;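 active = mean replicate inhibition above about 79%, with every replicate also reaching it, limit read from the data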
Target sequence (P55789 whole entry, looked up): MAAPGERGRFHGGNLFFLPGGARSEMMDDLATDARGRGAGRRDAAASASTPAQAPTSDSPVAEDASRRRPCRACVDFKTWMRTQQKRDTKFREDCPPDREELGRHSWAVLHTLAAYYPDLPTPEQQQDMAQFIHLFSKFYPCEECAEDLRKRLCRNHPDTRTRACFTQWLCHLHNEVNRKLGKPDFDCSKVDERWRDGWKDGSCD
PRMT1 FP inh – PRMT1 (human) inhibition, primary screen | AID 652257 | 370,000 compounds, 1.3% hits | inhibition, % at 2.79 µM | recombinant PRMT1, activity-based probe fluorescence polarization | Q99873;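 active = inhibition above about 21% made by adding two undisclosed values, limit read from the data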
Target sequence (Q99873 whole entry, looked up): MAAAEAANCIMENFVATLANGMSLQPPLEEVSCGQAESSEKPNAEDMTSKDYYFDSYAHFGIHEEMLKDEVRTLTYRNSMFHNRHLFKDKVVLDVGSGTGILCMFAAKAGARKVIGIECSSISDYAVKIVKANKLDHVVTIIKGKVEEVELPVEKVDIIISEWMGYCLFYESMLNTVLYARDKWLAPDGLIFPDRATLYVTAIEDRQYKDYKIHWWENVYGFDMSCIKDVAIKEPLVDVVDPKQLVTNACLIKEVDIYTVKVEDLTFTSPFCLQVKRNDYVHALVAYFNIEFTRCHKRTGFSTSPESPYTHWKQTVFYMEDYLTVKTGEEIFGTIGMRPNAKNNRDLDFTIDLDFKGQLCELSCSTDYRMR
Rtt109 HAT inh – C. albicans Rtt109 histone acetyltransferase inhibition. 330,000 compounds, 0.16% hits. Q5AAJ8. purified Rtt109/Vps75, ThioGlo CoA-SH fluorescence, 4 h. inhibition, % at 34.9 µM;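 active = inhibition of at least 50% in every replicate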
LANA-H2A inh – blocks KSHV LANA binding to histone H2A/H2B; Q9QR71; cell-free LANA-H2A/H2B peptide, fluorescence polarization; inhibition, % (concentration not given with the values); 320,000 compounds, 0.6% hits; AID 2629; in the data active = inhibition mostly above about 10%, no sharp cut-off; inactive = mostly below about 6.7%
rCAG binder – binds r(CAG) RNA repeats; r(CAG) RNA repeat, TO-PRO-1 dye displacement fluorescence; inhibition, % at 3 µM; 370,000 compounds, 1.3% hits; AID 651821;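 active = inhibition above the plate cutoff, the mean of all test compounds on that plate plus 3 SD, cut at about 35% in these data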;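 also: higher means more dye released from RNA so lower well fluorescence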
ABHD5-PLIN5 inh – ABHD5-PLIN5 protein interaction inhibition | Split G. princeps luciferase complementation, luminescence, 4 h | inhibition, % at 4 µM | 360,000 compounds, 0.78% hits | Q00G26+Q8WTS1;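 active = inhibition above the mean inhibition across every tested compound plus 3 SD, cut at about 22% in these data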
A number is an active result; n = inactive; x = not tested or not shown.

SMILES	ALR H2O2 inh	PRMT1 FP inh	Rtt109 HAT inh	LANA-H2A inh	rCAG binder	ABHD5-PLIN5 inh
N#C/C(=C(/O)CCl)c1nc2c(s1)CCc1ccccc1-2	n	33	n	n	n	n
CCC(=O)N(C)C[C@@H]1[C@H](c2ccc(C3=CCCCC3)cc2)[C@H](CO)N1C(=O)CC	x	n	x	x	n	x
COc1ccc(-c2nc(NC(C)=O)sc2-c2ccccc2)cc1	n	n	n	n	n	n
Clc1ccc(CSc2nc3ccncc3[nH]2)cc1	89.8	n	n	n	n	n
COc1ccc(NC(=O)CSc2nnc(C3CCCCC3)n2N)c(OC)c1	n	n	n	n	n	n
CCCCn1nnnc1SCC(=O)Nc1ccc(N(C)C)cc1	99	n	n	n	n	n
CC(C)c1ccc(CC(=O)N2CCC2(C)C(=O)NS(=O)(=O)c2ccc(F)cc2F)cc1 (stereo not given)	x	n	x	x	n	n
CN(C)c1ccc(/C=N/NC(=O)c2sccc2-n2cccc2)cc1	99	n	n	n	n	n
O=C(CSc1ccccc1)Nc1ccc(N2CCOCC2)cc1	n	n	n	n	n	n
Cc1nn(-c2ccccc2)c(C)c1-c1cc(C(=O)N/N=C/c2ccc(O)cc2)[nH]n1	96.8	n	n	n	n	n
COC(=O)CSc1nc2cc3c(cc2cc1C)OCO3	n	n	n	n	n	n
Cc1cc(N2CCN(C)CC2)nc2ccc(NC(=S)N3CCN(c4cccc(Cl)c4)CC3)cc12	x	n	n	n	n	n
CCn1c(C)nc2cc(C(=O)N/N=C/c3ccc(N4CCOCC4)cc3)ccc21	91.4	n	n	n	n	n
Cc1cc(C)c(NC(=O)CSc2ccc(-c3cccnc3)nn2)c(C)c1	n	23.2	n	n	n	n
COc1ccccc1C(=O)NC1CCCCN(Cc2ccccc2C)C1=O (stereo not given)	x	n	x	x	n	x
Cc1ccc(NC2CCCN(C(=O)c3snnc3C)C2)cc1C (stereo not given)	99.0	n	n	n	n	n
c1ccc(-n2c(SCc3cccc4ccccc34)nnc2-c2ccncc2)cc1	x	n	x	x	n	x
Cc1cn([C@H]2C[C@H](O)[C@@H](CNS(=O)(=O)N3CCCC3)O2)c(=O)[nH]c1=O	x	n	x	x	n	n
COc1cc(NCc2ccccc2)c2ncn(C(C)C)c2c1	98.3	n	n	n	n	n
Cc1nc2ccc(S(=O)(=O)NC(C(=O)Nc3nccs3)C(C)C)cc2s1 (stereo not given)	91.8	n	n	n	n	n
C=CCn1c(SCCN2C(=O)c3ccccc3C2=O)nc2scc(-c3ccc(F)cc3)c2c1=O	x	n	n	x	n	n
Cc1cccc(N2CCN(C(=O)c3ccc(CS(=O)(=O)c4ccccc4C)o3)CC2C)c1 (stereo not given)	95	n	n	n	n	n
Cc1ccc(-n2c(Cc3cccs3)nnc2SCC(=O)Nc2ccc(OCc3ccccc3)cc2)cc1	x	n	x	x	n	x
O=C(NC1CCCCN(Cc2ccc(Cl)cc2)C1=O)c1c(F)cccc1F (stereo not given)	x	n	x	x	n	x
COc1cccc([C@H]2NC(=O)C/C=C/[C@@H](C)[C@@H](c3cccc(OC)c3)NC(=O)C/C=C/[C@H]2C)c1	x	n	x	x	n	x
SMILES	ALR H2O2 inh	PRMT1 FP inh	Rtt109 HAT inh	LANA-H2A inh	rCAG binder	ABHD5-PLIN5 inh
O=C(NN=C1CCCC1)c1cc(-c2ccc(F)cc2)nc2ccccc12	x	n	n	n	n	n
Cc1c(O)c(CN(C)C)cc2c1oc(=O)c1ccccc12	97	n	n	n	n	n
CCN(CC(=O)Nc1c(F)cccc1F)C(=O)C1CCCO1 (stereo not given)	x	n	x	x	n	n
CN(c1ccc(C(=O)Nc2ccc3c(c2)OCO3)cc1)S(C)(=O)=O	n	n	51	n	n	n
CC(CCc1ccccc1)NC(=O)CN1CCSc2ccccc21 (stereo not given)	98.9	n	n	n	n	n
OC(C#CCN1CCCC1)(c1ccccc1)c1cccnc1 (stereo not given)	n	n	n	27	n	n
CCc1ccc(CNCCNC(=O)c2ccco2)cc1	x	21.1	n	x	n	n
ClCc1csc(-c2ccc(Cl)cc2)n1	98	n	n	n	n	n
NC(=O)NC(=O)COC(=O)CCCSc1nc2ccccc2s1	n	n	n	n	n	n
COc1cc(/C=N/NC(=O)NC2CCCCC2)ccc1O	99	n	n	n	n	n
O=C1NC(Cc2ccc(O)cc2)c2nc3ccc(F)cc3c(=O)n2-c2cc3ccccc3cc21 (stereo not given)	x	n	x	x	n	n
COc1cccc(-c2n[nH]c(=S)n2Cc2ccco2)c1OC	87.1	x	n	n	x	n
C=CCN1C(C(=O)OC)CN(Cc2cn(Cc3ccc(OC)cc3)nn2)CCS1(=O)=O (stereo not given)	x	n	x	x	n	x
CCN(CCNC(=O)C1CCCN(S(=O)(=O)c2cnc[nH]2)C1)c1ccccc1 (stereo not given)	97.8	n	n	n	n	n
C[C@H]1[C@@H](OC(=O)NCc2ccc(Cl)cc2)CC[C@@]23CCCN2C(=O)CCC[C@@H]13	x	n	x	x	x	x
CCN(CC)c1ccc(C2CC(=O)Nc3cc(OC)c(OC)cc32)cc1 (stereo not given)	98	n	n	n	n	n
CC[C@H](C)Cc1cn([C@@H](CCCN=C(NC(=O)OC(C)(C)C)NC(=O)OC(C)(C)C)C(=O)NCCCCCCCCCCC(=O)N2CCN(C(=O)OC(C)(C)C)CC2)nn1	n	x	n	n	x	n
Nc1ccn([C@@H]2O[C@H](C(=O)N[C@H](Cc3ccccc3)C(=O)N3CCN(C(=O)N4CCCCC4)CC3)[C@@H](O)[C@H]2O)c(=O)n1	x	n	x	x	n	x
CCN(CC)C(=O)c1cccc(-c2csc(C(O)c3ccc(F)c(F)c3)n2)c1 (stereo not given)	x	n	x	x	n	n
CSc1nnc(-c2ccco2)c(-c2ccco2)n1	n	59.3	n	n	n	n
Cc1cccc(NC(=O)COC(=O)CN2C(=O)c3ccccc3C2=O)c1	x	n	x	x	n	n
O=C(COc1ccccc1)N/N=C/c1sc(=O)n(Cc2cccc(C(=O)O)c2)c1Cl	96	n	n	n	n	n
CNC(=S)Nc1ccc(Nc2ccccc2)cc1	99.0	n	n	n	n	n
COc1ccc(C(=O)CSC2=C(C#N)C3(CCCCC3)C(C#N)=C(N)N2)cc1	87.2	n	n	n	n	n
OC(C#CCN1CCCCCC1)(c1ccccc1)c1cccnc1 (stereo not given)	x	n	n	15	n	n
SMILES	ALR H2O2 inh	PRMT1 FP inh	Rtt109 HAT inh	LANA-H2A inh	rCAG binder	ABHD5-PLIN5 inh
COc1ccc(CCNC(=O)c2ccc3nc(-c4ccco4)c(-c4ccco4)nc3c2)cc1OC	n	x	x	n	x	34
O=C(CN1CCN(c2nc(-c3ccccc3)cs2)CC1)Nc1ccc(F)cc1F	x	n	x	x	n	x
CC1(C(=O)NCc2cccc(C(F)(F)F)c2)CCN1Cc1ccc(-c2ccccc2)o1 (stereo not given)	x	22	x	x	n	n
CC(C)(C)C(=O)NC(=S)Nc1ccccc1N1CCCC1	98	n	x	n	n	n
COc1ccc(CN2C3=N[C@H](c4ccccc4)CC(=O)N3/C(=C\c3ccccc3)C2c2ccco2)c(OC)c1 (stereo not given in full)	x	n	x	x	n	x
CCOc1ccc(CNc2nc3ccccc3n2C)cc1	n	n	n	n	n	n
COc1ccc(-c2oc3c(c2C#CC2(O)CCCCC2)C(OC(C)=O)CCC3)cc1 (stereo not given)	x	n	x	x	n	n
